Data taken from the supplement of paper PMC12340641.
Structures can show the parent of a compound that is named as a salt. ± gives the standard deviation of the averaged measurements.

The compounds below were run against IKZF1 (dCK*-IKZF1 fusion in HEK293FT) (UniProt Q13422) (assay: inhibition of IKZF1 HTRF signal (DMSO = 0%, pomalidomide 10 uM = 100%); higher = lower IKZF1 protein level). Conditions: compound concentration: 5 uM, overnight (~20 h).
IKZF1 (dCK*-IKZF1 fusion in HEK293FT), sequence (Q13422 whole entry, looked up, the tested form may be a part): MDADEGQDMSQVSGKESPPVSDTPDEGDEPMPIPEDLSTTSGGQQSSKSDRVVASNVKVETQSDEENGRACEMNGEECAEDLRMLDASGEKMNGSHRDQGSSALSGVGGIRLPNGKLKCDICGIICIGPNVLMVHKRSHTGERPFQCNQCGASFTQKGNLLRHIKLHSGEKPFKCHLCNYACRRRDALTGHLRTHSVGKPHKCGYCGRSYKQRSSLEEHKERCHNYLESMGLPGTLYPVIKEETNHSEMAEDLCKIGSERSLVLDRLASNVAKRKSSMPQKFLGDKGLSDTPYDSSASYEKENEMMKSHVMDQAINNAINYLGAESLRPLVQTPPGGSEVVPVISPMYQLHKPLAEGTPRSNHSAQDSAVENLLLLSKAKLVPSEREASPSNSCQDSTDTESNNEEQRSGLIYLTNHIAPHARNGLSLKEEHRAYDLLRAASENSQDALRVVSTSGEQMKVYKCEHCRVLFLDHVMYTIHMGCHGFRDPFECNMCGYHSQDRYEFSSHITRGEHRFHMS
Outline: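 Percent inhibition of IKZF1 signal was calculated per plate with vehicle and a reference degrader as anchors. The anchors were 0% for vehicle and 100% for the degrader, applied to background-subtracted 665/620 nm time-resolved FRET ratios from a commercial HTRF total-IKZF1 kit. Signal came from HEK293FT cells stably expressing an IKZF1 fusion, treated overnight at 37 °C with 5 μM compound in single wells of 384-well plates.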
`COc1cc(NS(C)(=O)=O)ccc1Nc1c2ccccc2nc2ccccc12` was tested, and the “inhibition of IKZF1 HTRF signal” value was -14.1%. With `Oc1c(Cl)cc(Cl)c(Cl)c1Cc1c(O)c(Cl)cc(Cl)c1Cl` the “inhibition of IKZF1 HTRF signal” value was -36%. In the case of `O=C(Nc1cc(C(F)(F)F)ccc1O)Nc1cc(C(F)(F)F)ccc1O`, the “inhibition of IKZF1 HTRF signal” value is reported as -27.7%. For `OCCN1CCN(CCCN2c3ccccc3Sc3ccc(Cl)cc32)CC1` [Perphenazine], the “inhibition of IKZF1 HTRF signal” value was 0.695 ± 0.86%. For `CN1CCC(=C2c3ccccc3Sc3ccccc32)CC1`, the “inhibition of IKZF1 HTRF signal” value was -29.9%. `O=C1CC[C@H](N2Cc3cc(N4CCN(CC5CCN(c6ccc([C@@H]7c8ccc(O)cc8CC[C@@H]7c7ccccc7)cc6)CC5)CC4)ccc3C2=O)C(=O)N1` was tested, and the “inhibition of IKZF1 HTRF signal” value was -15.2%. For `O=C(/C=C/c1ccc2ccccc2n1)c1ccncc1`, the “inhibition of IKZF1 HTRF signal” value was -36.5%. With `CC[N+](C)(CC)CCC[n+]1c(-c2ccccc2)c2cc(N)ccc2c2ccc(N)cc21` [propidium-iodide] the “inhibition of IKZF1 HTRF signal” value was 58.8%. With `CO[C@H]1/C=C/O[C@@]2(C)Oc3c(C)c(O)c4c(O)c(c(C=NN5CCN(C)CC5)c(O)c4c3C2=O)NC(=O)C(C)=CC=CC(C)[C@@H](O)[C@@H](C)[C@H](O)[C@H](C)[C@@H](OC(C)=O)[C@H]1C` (stereo partly specified) [Rifampin (Rifampicin)] the “inhibition of IKZF1 HTRF signal” value was -102%. `CO[C@@]12[C@@H]3NC3CN1C1=C(C(=O)C(N)=C(C)C1=O)[C@@H]2COC(N)=O` (stereo partly specified) was tested, and the “inhibition of IKZF1 HTRF signal” value was -1.54%. With `CC[C@]1(O)C[C@H]2CN(CCc3c([nH]c4ccccc34)[C@@](C(=O)OC)(c3cc4c(cc3OC)N(C)[C@H]3[C@@](O)(C(=O)OC)[C@H](OC(C)=O)[C@]5(CC)C=CCN6CC[C@]43[C@@H]65)C2)C1` [Vinblastine Sulfate] the “inhibition of IKZF1 HTRF signal” value was -11.7%.
